IL-1B inflam inh: blocks inflammasome-driven IL-1 beta release. 4.7% of 360,000 active. THP-1 LPS/ATP IL-1B secretion, AlphaLISA, 16 h; active compounds read low. activity change, % at 57.5 µM; in the data active = activity change below about -50%; inconclusive = mostly about -30% to -49%
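THP-1 cells pretreated 1 hr with compounds (up to 57.5 uM final), then stimulated with LPS (250 ng/mL final) plus ATP (1.25 mM final); secreted IL-1B measured by AlphaLISA after 16 hr, decreased signal indicating inhibition.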
TGFb SMAD3 inh: TGF-b pathway inhibition; HepG2 CAGA-GFP TGF-b/SMAD3 reporter, GFP fluorescence, 18 h; TGF-beta stimulated, 500 pg/mL final; Potency, µM (top dose mostly 46.1 µM), actives largely listed as inhibitors; 1.2% of 410,000 active; note: nearly all actives have a fitted effect of over 65% in size
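Using HEPG2 CAGA-GFP reporter cells at 1000 cells/well, we pinned test compounds, stimulated with recombinant TGF-beta (500 pg/mL final) and measured total well GFP after 18 h.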
DT40 TDP1 CPT: growth inhibition of DT40 Tdp1-/-;hTDP1 cells with camptothecin (screen for TDP1 inhibitors) | 12% of 420,000 active | Potency, µM (highest dose often 46.2 µM), usual class: inhibitors | chicken DT40 Tdp1-/-;hTDP1 cells + 20 nM CPT, ATP luminescence, 48 h | AID 686979; note: nearly all actives have a fitted effect of over 55% in size
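Cell growth measured by CellTiter-Glo luminescence after a minimum 48 h, 37 C compound exposure with 20 nM CPT in Tdp1-knockout DT40 cells stably expressing hTDP1, seeded 400/well; qHTS titration format.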
HepG2 tox: kills HepG2 cells in TGF-b inhibitor counter-screen; Potency, µM (series often up to 46.1 µM), actives largely listed as cytotoxic; HepG2 CAGA-GFP viability, ATP luminescence, 18 h; AID 588856; 0.76% of 410,000 active
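HepG2 CAGA-GFP cells (1000/well, DMEM with 1% FBS) received compound, then TGF-beta at 500 pg/mL final, and were incubated 18 hours at 37 degrees C. Viability was read by CellTiter-Glo luminescence. Media-only wells were set as complete cell-killing and DMSO as no toxicity.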
TDP1 inh: blocks human tyrosyl-DNA phosphodiesterase 1; Q9NUW8; recombinant TDP1, AlphaScreen DNA substrate cleavage; Potency, µM (highest dose often 130 µM), hits mostly inhibitors; 0.28% of 350,000 active; AID 485290; note: nearly all actives have a fitted effect of over 40% in size
Target sequence (Q9NUW8 whole entry, looked up): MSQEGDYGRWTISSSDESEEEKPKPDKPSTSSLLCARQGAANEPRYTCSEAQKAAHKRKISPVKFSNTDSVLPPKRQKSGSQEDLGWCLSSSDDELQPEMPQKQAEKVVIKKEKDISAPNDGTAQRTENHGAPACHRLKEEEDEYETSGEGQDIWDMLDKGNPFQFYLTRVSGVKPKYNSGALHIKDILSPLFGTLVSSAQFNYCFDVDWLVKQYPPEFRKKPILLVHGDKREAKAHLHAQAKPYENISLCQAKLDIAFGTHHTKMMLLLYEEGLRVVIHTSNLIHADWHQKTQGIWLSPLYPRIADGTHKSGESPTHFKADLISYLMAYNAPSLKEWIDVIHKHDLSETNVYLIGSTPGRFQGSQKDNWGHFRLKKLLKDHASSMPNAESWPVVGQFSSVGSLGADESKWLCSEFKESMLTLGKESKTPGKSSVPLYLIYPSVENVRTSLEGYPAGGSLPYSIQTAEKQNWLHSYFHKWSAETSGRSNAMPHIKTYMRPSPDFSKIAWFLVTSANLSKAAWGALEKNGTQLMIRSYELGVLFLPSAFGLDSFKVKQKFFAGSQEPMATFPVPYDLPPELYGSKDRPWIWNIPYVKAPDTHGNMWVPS
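Tdp1 1 nM final; 15 min RT w/ cpd; substrate 15 nM, 5 min; beads 10 ug/ml, 10 min; AlphaScreen read. Neg ctrl: no enzyme.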
DT40 TDP1 no CPT: qHTS for Inhibitors of human tyrosyl-DNA phosphodiesterase 1 (TDP1): qHTS in cells in absence of CPT. DT40 Tdp1-/- hTDP1 cells, no CPT, ATP luminescence, 48 h. Potency, µM (highest dose often 46.2 µM), hits mostly inhibitors. 15% of 420,000 active; note: nearly all actives have a fitted effect of over 55% in size
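Stably hTDP1-transfected Tdp1-null chicken DT40 cells were treated with library compounds minus camptothecin and grown for at least 48 hr at 37 °C, after which cellular ATP was quantified by luminescence.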
A number is an active result; – = inactive; ? = inconclusive; · = no result shown; [ ] = another dose, or the depositor's remark. Only some compounds are listed: those with a hit (about 19% of all), similar ones and a draw of the others. Unless noted, calls come from the whole dose curve; as a rule, active = well fitted curve in the direction sought with a large enough effect; inconclusive = small, poorly fitted or top-dose-only effect, or another doubt; inactive = no such curve, though single readings can be large; an effect the other way counts as inactive or inconclusive.

SMILES	IL-1B inflam inh	TGFb SMAD3 inh	DT40 TDP1 CPT	HepG2 tox	TDP1 inh	DT40 TDP1 no CPT
COCCN(C(=S)Nc1cc(C)cc(C)c1)C(C)c1cccs1 (stereo not drawn)	–	–	18µM	–	–	?
Cc1cccc(NC(=O)Nc2ccccc2)n1	–	–	–	–	·	–
COc1ccc(Sc2nc(-c3ccccn3)ncc2OC)cc1	–	–	2.91µM	–	–	3.26µM
CCOC(=O)C1=CN(Cc2cccc(Br)c2)S(=O)(=O)N(CC)C1C (stereo not drawn)	–	?	?	–	–	?
CCOC(=O)CSc1ncc(OC)c(Sc2ccc(OC)cc2)n1	–	–	–	–	–	–
O=C1C(Cl)=C(NCc2ccco2)C(=O)c2ccccc21	-95	11µM	12µM	–	·	8.2µM
Cc1c(C(=O)OCc2ccccc2)[nH]c2c1C(=O)CC(c1ccc(C(C)(C)C)cc1)C2 (stereo not drawn)	·	–	?	–	–[12.3 µM]	18.4µM
COc1ccccc1-c1cc2nc(C)c(CCC(=O)NCc3cccc(Cl)c3)c(C)n2n1	·	?	?	–	–	18µM
Cc1nnc(-c2ccccc2)c(=O)n1/N=C/c1c(O)ccc2ccccc12	–	–	4.1µM	–	–	5.2µM
O=C(Nc1ccc(F)cc1)N(CCCN1CCOCC1)Cc1cc2cc3c(cc2[nH]c1=O)OCCO3	–	–	8.2µM	–	–	?
Clc1ccc(-c2nnc(-c3ccccc3)c(N3CCSCC3)n2)cc1	–	–	20.6µM	–	–	?
CCNC(=O)C1(C)CCCCN1Cc1ccc(C#N)cc1 (stereo not drawn)	–	–	?	–	·	?
Cc1ccc(C(=O)Nc2nc(-c3ccc([N+](=O)[O-])cc3)cs2)o1	–	?	14.6µM	–	–	11.6µM
COc1ccc(N2CCN(C(=O)C3CCN(S(=O)(=O)c4cccc5nonc45)CC3)CC2)cc1	·	–	?	–	–	16.4µM
C#CCCCO/N=C1/C[C@@H](O)[C@@H](O)[C@@H]2[C@H]3C(=O)N(c4ccc(F)cc4F)C(=O)[C@@H]3CC[C@H]12	·	·	·	·	–[21 µM]	·
Oc1c(C(c2ccccc2Cl)N2CCC(O)CC2)sc2nc(-c3ccco3)nn12 (stereo not drawn)	·	–	–	–	–	?
CC(=O)Nc1ccc(NC(=O)/C=C/c2ccc3c(c2)OCO3)cc1	–	–	–	–	–	–
COc1cccc(C(C)(O)c2nc(-c3ccc(F)cc3OC)cs2)c1 (stereo not drawn)	–	–	23µM	–	·	?
COc1ccc(C)cc1NC(=O)c1ccc2c(c1)OCO2	–	–	–	–	–	–
Cc1cc(C)cc(OCC(=O)OCC(=O)N2CCc3ccccc32)c1	–	–	–	–	–	–
CC(C)(C)c1ccc(/C=N/OCC(=O)NCc2ccc(F)cc2)cc1	-69.2	–	?	–	–	16.4µM
Cc1ccc(Nc2c(-c3ccncc3)nc3ccc(C)cn23)cc1	·	–	16µM	–	–	?
CC(Oc1ccccc1F)C(=O)NNC(=O)CCS(=O)(=O)c1ccccc1Cl (stereo not drawn)	–	–	–	–	·	–
CCOCCn1ccc2c(OCC(=O)Nc3cc(C)cc(C)c3)cccc2c1=O	·	–	–	–	–	?
CCOC(=O)C1CCN(c2c(C(=O)c3ccc(OCC)cc3)cnc3ccc(OC)cc23)CC1	·	8.9µM	23µM	–	–	21µM
SMILES	IL-1B inflam inh	TGFb SMAD3 inh	DT40 TDP1 CPT	HepG2 tox	TDP1 inh	DT40 TDP1 no CPT
Cc1ccc(C(=O)NNS(=O)(=O)c2ccc(F)cc2)cc1	–	–	–	–	·	–
CC(=O)Nc1ccc(CN2CCN(CCc3ccccc3)C(CCO)C2)cc1 (stereo not drawn)	-79	–	–	–	–	–
COc1ccc(-c2nc3scc(CCNS(=O)(=O)c4ccc(C)cc4)n3n2)cc1	·	–	?	–	–	?
COc1cccc(NC(=O)CC2Nc3cc(C)c(C)cc3NC2=O)c1 (stereo not drawn)	·	–	?	–	·	?
C/C(=N/NC(=O)CN1CCN(Cc2ccccc2Cl)CC1)c1cccnc1	–	–	–	–	–	–
N#CCCN(C(=O)Nc1ccc(Cl)c(Cl)c1)c1ccccc1	–	–	–	–	–	–
CC(C)c1ccc(NC(=O)C2Cc3c(-c4cccc(C(N)=O)c4)ccnc3O2)cc1 (stereo not drawn)	?	–	16µM	–	·	?
COCCC(=O)N1CCC(Oc2ccc(C(=O)NCCc3cnn(C)c3)cc2)CC1	–	–	–	–	–	–
CCCCn1c(NC(=O)c2ccc(Br)o2)c(S(=O)(=O)c2ccccc2)c2nc3ccccc3nc21	–	–	?	–	–	?

Assay outcomes from PubChem.
